USP1-UAF1 inh – blocks the human USP1/UAF1 deubiquitinase complex. O94782. recombinant USP1/UAF1, Ub-Rhodamine cleavage fluorescence. Potency, µM (top dose mostly 57.1 µM), inactives show at the highest dose activity change, negative = inhibition, hits mostly inhibitors. actives 0.23% (n = 390,000); note: potency is the fitted concentration of half-maximal effect; nearly all actives have a fitted effect of over 60% in size
Target sequence (O94782 whole entry, looked up): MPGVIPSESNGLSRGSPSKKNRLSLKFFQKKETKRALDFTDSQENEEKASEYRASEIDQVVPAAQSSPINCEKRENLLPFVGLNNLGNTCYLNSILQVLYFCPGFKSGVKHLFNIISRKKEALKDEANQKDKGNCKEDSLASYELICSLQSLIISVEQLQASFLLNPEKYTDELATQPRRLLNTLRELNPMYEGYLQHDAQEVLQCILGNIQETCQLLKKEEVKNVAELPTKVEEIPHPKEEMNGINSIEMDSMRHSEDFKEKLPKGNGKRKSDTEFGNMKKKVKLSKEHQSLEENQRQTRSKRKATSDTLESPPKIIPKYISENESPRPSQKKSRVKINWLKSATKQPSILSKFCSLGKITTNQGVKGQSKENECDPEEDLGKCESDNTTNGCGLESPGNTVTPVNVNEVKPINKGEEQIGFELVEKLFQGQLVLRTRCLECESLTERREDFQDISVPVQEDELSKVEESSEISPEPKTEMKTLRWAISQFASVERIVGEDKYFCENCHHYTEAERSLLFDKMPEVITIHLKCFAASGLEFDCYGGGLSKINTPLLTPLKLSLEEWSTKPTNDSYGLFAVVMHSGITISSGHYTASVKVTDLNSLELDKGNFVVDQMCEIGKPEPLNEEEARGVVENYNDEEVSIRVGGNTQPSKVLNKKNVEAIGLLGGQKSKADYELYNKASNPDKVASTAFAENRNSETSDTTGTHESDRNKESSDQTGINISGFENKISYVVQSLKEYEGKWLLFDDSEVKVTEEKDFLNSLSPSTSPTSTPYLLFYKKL
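USP1/UAF1 complex at 1 nM was preincubated with compound for 15 min at room temperature, then Ub-Rho substrate (150nM final) was added. Fluorescence (480/540 nm) was read kinetically, 6 reads every 60 seconds.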
Tau ThT inhib – inhibitors of human tau fibril formation, thioflavin T binding; actives 2.1% (n = 270,000); AID 1460; recombinant tau K18 P301L, heparin-induced fibrillization, ThT fluorescence; P10636; Potency, µM (top dose mostly 57.4 µM), without a hit: top-dose activity, negative = inhibition, usual class: inhibitors; note: potency is the fitted concentration of half-maximal effect; nearly all actives have a fitted effect of over 55% in size
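Using a mix of unlabeled (15 uM) and Alexa 594-labeled (0.24 uM) tau K18 P301L, heparin-triggered fibrillization over 6 hr at 37 C was scored by ThT fluorescence.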
FBPA coupling cs – inhibits coupling enzyme system, counter-screen for aldolase hits | actives 0.67% (n = 290,000) | activity change, negative = inhibition, % at 58.2 µM, hits read low | coupling enzyme system counterscreen, AmpLite Red fluorescence; in the data active = activity change below about -30%
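Final compound at 57.5 uM, incubated 10 min at RT with coupling enzyme reagent (glyceraldehyde-3-phosphate), then 20 min with substrate and AmpLite Red detection. Fluorescence read at 525/598 nm; tests interference with the coupling assay, not aldolase inhibition.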
Tau fluor cs – counter-screen for tau fibril formation inhibitors. tau K18 P301L (four-repeat tau fragment) Alexa594 fluorescence, heparin fibrillization. Potency, µM (series often up to 57.7 µM), inactives show at the highest dose activity change, negative = decrease. actives 0.93% (n = 280,000); note: potency is the fitted concentration of half-maximal effect; nearly all actives have a fitted effect of over 55% in size
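Human K18 P301L tau (15 uM unlabeled plus 0.24 uM Alexa 594-labeled, final) in 100 mM sodium acetate pH 7 was mixed with compound and 20 uM heparin and incubated 6 hr at 37 C.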
Tau fibril FP – tau fibrillization inhibition (FP); P10636; K18 P301L tau heparin fibrillization, Alexa594 FP, 6 h; Potency, µM (top dose mostly 57.7 µM), without a hit: at the highest dose activity, negative = inhibition, usual class: inhibitors; actives 0.39% (n = 280,000); AID 1468; note: potency is the fitted concentration of half-maximal effect; nearly all actives have a fitted effect of over 55% in size
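Read-out: fluorescence polarization of Alexa 594-labeled tau (0.24 uM), 555 nm excitation, 632 nm emission. Mixtures held 15 uM unlabeled K18 P301L, compound and 20 uM heparin, pH 7 acetate buffer, incubated 6 hr at 37 C.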
Active calls of the source: *; ? = inconclusive; nt = no result shown; ! = a repeat was not active; [ ] = another dose, or the depositor's remark. Hits are enriched below; roughly 2.3% of the tested compounds scored in any of these assays. Unless noted, calls come from the whole dose curve; as a rule, active = well fitted curve in the direction sought with a large enough effect; inconclusive = small, poorly fitted or top-dose-only effect, or another doubt; inactive = no such curve, though single readings can be large; an effect the other way counts as inactive or inconclusive. % is set by controls: 0 for no effect and ±100 for the full control effect.

SMILES	USP1-UAF1 inh	Tau ThT inhib	FBPA coupling cs	Tau fluor cs	Tau fibril FP
COc1ccc2oc(/C=C/N(C)C)c(C(=O)c3ccc(Cl)cc3)c2c1	-25%	-9%	-5	-12%	-14%
CSc1ccccc1N=Cc1nc(-c2ccccc2)oc1O	-23%	20µM*	-10	?	-11%
COc1ccc(N2C(=O)[C@@H]3[C@H](C2=O)[C@H]2c4ccccc4C=CN2[C@@H]3C(C)=O)cc1	16µM*	16µM*	-42*	-27%	?
CCOC(=O)NNc1ccc2nonc2c1[N+](=O)[O-]	25µM*	13µM*	-44*	-29%	?
O=C1c2cccc3cc([N+](=O)[O-])cc(c23)C(=O)N1CCN1CCCC1	-17%	nt	0	?	13%
O=S(=O)(/N=C/c1c(O)ccc2ccccc12)c1cccs1	nt	?	-50*	-25%	?
O=C(O)c1ccccc1-c1c2ccc(=O)cc-2oc2cc(O)ccc12	nt	?	2	-2%	1%
O=C(Cc1cc(=O)[nH][nH]1)N/N=C/c1c(Cl)cccc1Cl	-5%	?	1	?	-9%
Cn1c(=O)c2c(nc3n(-c4ccc(O)cc4)c(-c4ccc(Br)cc4)cn23)n(C)c1=O	-18%	-1%	nt	-3%	4%
CC(=O)N1CCN(c2cc(N3CCCC3)c(F)cc2[N+](=O)[O-])CC1	-11%	?	1	-13%	-18%
COc1ccc(/C(=N/OC(C)=O)c2nccc3cc(OC)c(OC)cc23)cc1OC	-11%	nt	-32*	9%	1%
COc1ccc(N=Nc2cc(C)ccc2O)cc1	-11%	16µM*	1	?	11%
COc1ccc(OC)c(/C=C2/Sc3ccccc3C2=O)c1	28µM*	?	-1	-10%	7%
Cc1ccc(Cn2c(=O)c3cccnc3n(CC(=O)Nc3cccc(C(F)(F)F)c3)c2=O)cc1	-17%	13%	-2	-10%	18µM*!
Cc1ccc(Cl)cc1NS(=O)(=O)c1c(C)[nH]c(=O)[nH]c1=O	3%	-9%	1	-8%	-5%
Cc1ccc(C2NCCS2)cc1 (configuration not stated)	-20%	22µM*	4	-16%	?
COc1ccccc1NS(=O)(=O)c1cc(NC(=O)c2ccc3ccccc3n2)ccc1Cl	-23%	15%	6	-24%	?
Cc1cc(C)c(S(=O)(=O)/N=C2/C=C(Sc3ncn[nH]3)C(=O)c3ccccc32)cc1C	1.3µM*	3%	-96*	4%	-1%
CCOC(=O)C1=C(C)NC2=C(C(=O)c3ccccc32)C1c1ccc(O)cc1 (configuration not stated)	-15%	10µM*	5	?	11%
COCCN1C(=O)/C(=C/c2ccc(N3CCCC3)cc2)SC1=S	5µM*	?	1	5%	3%
COc1ccccc1OCC(=O)N/N=C/C=C/c1ccc([N+](=O)[O-])o1	-19%	14µM*	0	-21%	-4%
CCn1c(C)c(C(C)=O)c(N2CCN(c3cccc(Cl)c3)CC2)nc1=S	-16%	?	-5	-20%	-6%
CC(=O)N(Cc1ccc(F)cc1)C1=C(NCCc2ccccc2)C(=O)c2ccccc2C1=O	?	28µM*	-47*	?	?
CC1(C)CC(NCCN2CCN(C3=CC(=C(C#N)C#N)CC(C)(C)C3)CC2)=CC(=C(C#N)C#N)C1	-12%	-8%	1	-27%	7%
Cc1ccccc1OCC(=O)N/N=C/c1ccc([N+](=O)[O-])o1	-6%	-17%	4	-15%	8%
c1nc(NC2CCNCC2)c2cc(-c3ccoc3)ccc2n1	nt	nt	0	nt	nt
Cc1ccc(NC(=O)CN2C(=O)COc3ccc(S(=O)(=O)N4CCCCCC4)cc32)cc1C	-12%	2%	nt	-27%	0%
COCCCN=C(c1ccco1)n1c(=S)nc(-c2ccco2)n(CCCOC)c1=S	-25%	32µM*	-33*	-24%	?

Screening results as filed in PubChem.
